These results are taken from PubChem BioAssay (EPA / NIEHS).

Molecules are shown by their SMILES. Active and inactive are the calls of the source. The calls were made as follows: active = hit-call score of the fitted dose curve at least 0.9, where 1 is the maximum; inactive = score below 0.9.

Assay [1] can be described thus: APR_HepG2_CellCycleArrest_24hr: Apredica 24-hour HepG2 Assay for Cell Cycle Arrest (AID 2282905).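 Also: cell cycle arrest scored as ratio of 2N to 4N nuclear DNA content.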 As to conditions: imaging, actives raise or lower the signal. In a few lines:
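Cell cycle arrest is scored from nuclear DNA content measured by high-content imaging of Hoechst 33342-stained HepG2 cells following 24-hour treatment at ten concentrations up to 200 uM, with DMSO as baseline.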

The nature of assay [2]: APR_HepG2_StressKinase_1hr: Apredica 1-hour HepG2 Assay for Stress Kinase (AID 2282906). The conditions noted are these: HepG2 stress kinase (phospho-c-Jun) imaging, actives raise or lower the signal. In a few lines:
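HepG2 cells dosed 0.39-200 uM (0.5% DMSO) for 1 h, then formaldehyde-fixed. Stress kinase read by phospho-c-Jun immunofluorescence using high-content imaging; bidirectional fit vs DMSO.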

A short description of assay [3]: APR_HepG2_NuclearSize_24hr: Apredica 24-hour HepG2 Assay for Nuclear Size (AID 2282907). As to conditions: high-content imaging, actives raise or lower the signal. In a few lines: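 Compounds in DMSO (final 0.5%) were added to human HepG2 hepatoma cells at ten concentrations up to 200 uM for 24 hr. Fixed nuclei were stained with Hoechst 33342, and nuclear diameter was quantified from automated images.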

Assay [4] can be described thus: APR_HepG2_CellLoss_24hr: Apredica 24-hour HepG2 Assay for Cell Loss (AID 2282908).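 As to AC50: fit in both directions so a hit may be cell loss or gain.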 The conditions noted are these: high-content imaging. In outline: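 Cell number is quantified by fluorescence imaging of Hoechst 33342-stained nuclei following dosing at 0.39–200 uM in 0.5% DMSO. Curves are fitted in both directions from the DMSO baseline.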
Assay [5] can be described thus: APR_HepG2_MitoticArrest_24hr: Apredica 24-hour HepG2 Assay for Mitotic Arrest (AID 2282910). As to conditions: high-content imaging, actives raise or lower the signal. In a few lines: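 HepG2 human liver cells were exposed to compounds at 0.39–200 uM (10 concentrations, duplicate) in 0.5% v/v DMSO for 24 hr, then fixed and immunostained for phospho-histone H3 with Hoechst 33342. Mitotic arrest came from HCS fluorescent imaging, fitted bidirectionally against DMSO.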

Assay [6] is described as follows: APR_HepG2_MitoMembPot_24hr: Apredica 24-hour HepG2 Assay for Mitochondrial Membrane Potential (AID 2282911). The conditions noted are these: imaging, actives raise or lower the signal. In a few lines:
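HepG2 human liver cells were exposed 24 hr to compounds at 0.39–200 uM (final DMSO 0.5% v/v) in duplicate. MitoTracker Red CMXRos (250 nM, 30 min) was loaded before formaldehyde fixation; fluorescence was imaged by ArrayScan HCS and fitted bidirectionally versus DMSO.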

Assay [7] in a line: APR_HepG2_MitoMass_24hr: Apredica 24-hour HepG2 Assay for Mitochondrial Mass (AID 2282912). The conditions noted are these: high-content imaging, actives raise or lower the signal. In outline:
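The liver line HepG2 was dosed in duplicate across a 0.39–200 uM series, with final DMSO held at 0.5% v/v, and harvested at 24 hr. High-content imaging measured mitochondrial dye staining.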

A short description of assay [8]: APR_HepG2_p53Act_24hr: Apredica 24-hour HepG2 Assay for p53 Activation (AID 2282913).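 Also: p53 protein immunofluorescence averaged per cell in HepG2 with Hoechst nuclei.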 The conditions noted are these: high-content imaging, actives raise or lower the signal. In outline:
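HepG2 cells exposed 24 hr to compounds at 0.39–200 uM (10 concentrations, duplicate), final DMSO 0.5% v/v. After formaldehyde fixation and Triton permeabilization, p53 was immunolabeled (sheep anti-p53, Cy5 secondary) with Hoechst 33342 nuclear counterstain, then imaged by high-content fluorescence microscopy.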

Assay [9] is described as follows: APR_HepG2_CellCycleArrest_72hr: Apredica 72-hour HepG2 Assay for Cell Cycle Arrest (AID 2282914). As to conditions: high-content imaging, actives raise or lower the signal. In a few lines: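 HepG2 cells were exposed to compounds at 0.39–200 uM (0.5% v/v DMSO final, duplicates) for 72 hr, fixed in 3.7% formaldehyde, permeabilized and stained with Hoechst 33342. Nuclear DNA content was quantified by high-content imaging; gain or loss of signal was fitted bidirectionally against DMSO.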

Assay [10] can be described thus: APR_HepG2_P-H2AX_72hr: Apredica 72-hour HepG2 Assay for H2AX Phosphorylation (AID 2282916).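 Also: phospho-histone H2A.x immunostain intensity per cell marking DNA damage.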 The conditions noted are these: imaging, actives raise or lower the signal. In outline:
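Following 72 hr treatment with 0.39–200 uM compound, HepG2 cells were formaldehyde-fixed, permeabilized and stained for phospho-H2A.x; signal was measured by high-content imaging and fitted bidirectionally against DMSO controls.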

Assay [11] is described as follows: APR_HepG2_MitoticArrest_72hr: Apredica 72-hour HepG2 Assay for Mitotic Arrest (AID 2282918). The conditions noted are these: high-content imaging, actives raise or lower the signal. In a few lines: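 HepG2 cells were exposed for 72 hr to compound at 0.39–200 uM (10 concentrations, duplicate) in 0.5% v/v DMSO, fixed in 3.7% formaldehyde, immunostained for phospho-histone H3 with Hoechst 33342 and imaged by high-content fluorescence; bidirectional fits versus DMSO.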

A short description of assay [12]: APR_HepG2_MicrotubuleCSK_72hr: Apredica 72-hour HepG2 Assay for Microtubule CSK Stabilty (AID 2282919). The conditions noted are these: HepG2 microtubule cytoskeleton, high-content imaging, actives raise or lower the signal. In outline: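 HepG2 human liver cells were dosed for 72 h at ten concentrations from 0.39 to 200 uM in duplicate (0.5% v/v DMSO final). Fixed, permeabilized cells were immunostained for alpha-tubulin (Cy5) with a Hoechst counterstain and imaged at 20x.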

Assay [13] is described as follows: APR_HepG2_P-H2AX_24hr: Apredica 24-hour HepG2 Assay for H2AX Phosphorylation (AID 2282920). As to conditions: high-content imaging, actives raise or lower the signal. In a few lines:
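HepG2 human liver cells were exposed for 24 hr to compounds at 0.39–200 uM in duplicate, with 0.5% v/v DMSO final. Fixed cells were immunostained for phospho-histone H2A.x plus Hoechst 33342, imaged by HCS fluorescence, and fitted bidirectionally against DMSO.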

Assay [14] is described as follows: APR_HepG2_StressKinase_72hr: Apredica 72-hour HepG2 Assay for Stress Kinase (AID 2282921). The conditions noted are these: HepG2 stress kinase (phospho-c-Jun) imaging, actives raise or lower the signal. In a few lines: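 Fluorescence intensity of Cy3-tagged anti-phospho-c-Jun antibody, quantified per cell from Hoechst-defined nuclei across six images per well, served as the read-out following 72 h exposure (0.39–200 uM, 0.5% v/v DMSO).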

Assay [15] in a line: APR_HepG2_StressKinase_24hr: Apredica 24-hour HepG2 Assay for Stress Kinase (AID 2282922). As to conditions: HepG2 stress kinase (phospho-c-Jun) imaging, actives raise or lower the signal. In a few lines: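 HepG2 cells exposed 24 hr to compound at 0.39–200 uM (10 concentrations, duplicate), 0.5% v/v DMSO final. Fixed in 3.7% formaldehyde, permeabilized with Triton X-100, immunolabeled for phospho-c-Jun with Hoechst 33342; HCS fluorescence imaging, bidirectional fit versus DMSO.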

Assay [16] in a line: APR_HepG2_p53Act_72hr: Apredica 72-hour HepG2 Assay for p53 Activation (AID 2282923).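 Also: average cellular p53 protein immunofluorescence intensity in HepG2 cells.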 As to conditions: high-content imaging, actives raise or lower the signal. In outline:
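HepG2 monolayers receive test compounds in duplicate at ten concentrations (0.39 through 200 uM) for 72 hr. They are then formaldehyde-fixed, antibody-labelled for p53, Hoechst-stained and imaged, with activity fitted bidirectionally versus DMSO.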

A short description of assay [17]: APR_HepG2_MitoMass_72hr: Apredica 72-hour HepG2 Assay for Mitochondrial Mass (AID 2282924).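 Also: MitoTracker Red CMXRos stain intensity per cell imaged as mitochondrial mass.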 The conditions noted are these: high-content imaging, actives raise or lower the signal. In outline:
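HepG2 cells were exposed for 72 hr to compounds at 0.39–200 uM (ten concentrations, duplicate, 0.5% v/v DMSO final). Live cells were stained with 250 nM MitoTracker Red CMXRos for 30 min, then fixed in 3.7% formaldehyde and imaged by HCS fluorescence.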

The nature of assay [18]: APR_HepG2_MitoMembPot_72hr: Apredica 72-hour HepG2 Assay for Mitochondrial Membrane Potential (AID 2282917). As to conditions: imaging, actives raise or lower the signal. In outline:
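HepG2 cells exposed 72 h to compounds at 0.39–200 uM (0.5% v/v DMSO, duplicates); MitoTracker Red CMXRos 250 nM loaded 30 min before 3.7% formaldehyde fixation, imaged by HCS fluorescence. Bidirectional fit versus DMSO.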

A short description of assay [19]: APR_HepG2_MicrotubuleCSK_24hr: Apredica 24-hour HepG2 Assay for Microtubule CSK Stabilty (AID 2282909). The conditions noted are these: HepG2 microtubule cytoskeleton imaging, actives raise or lower the signal. In outline:
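Steps: dose HepG2 for 24 h (0.39–200 uM, 0.5% DMSO); fix 30 min in 3.7% formaldehyde at room temperature; permeabilize; stain alpha-tubulin 60 min; image microtubule cytoskeleton at 20x. Signal change fitted in both directions relative to DMSO.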

A short description of assay [20]: APR_HepG2_CellLoss_72hr: Apredica 72-hour HepG2 Assay for Cell Loss (AID 2282915). As to conditions: high-content imaging. In a few lines:
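HepG2 cells were exposed for 72 hr to compounds at 0.39–200 uM (ten concentrations, duplicate) in 0.5% v/v final DMSO. Nuclei were stained with Hoechst 33342 after 3.7% formaldehyde fixation, imaged at 20x, and counted; fits bidirectional versus DMSO.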

With `O=C(Nc1ccc([N+](=O)[O-])cc1Cl)c1cc(Cl)ccc1O`, the AC50 in assay [1] is 0.0918 µM (active); in [2], 0.364 µM (active); in assay [4], 0.332 µM (active); in [5] it was 0.784 µM (active); in assay [7], 2.63 µM (active); in assay [8], 1.49 µM (active). The half-maximal activity concentration (AC50) in [9] was 0.463 µM (active); in assay [11], 0.238 µM (active); in [12], 0.0444 µM (active); in assay [13] it was 1.8 µM (active). Besides, the call in assay [3], in assay [6], in assay [10], in assay [14], in [15] and in [16] was inactive. For the same molecule, the molecule was classed as inactive in assay [17].

Regarding `CCCOC(=O)NCCCN(C)C`, the molecule was classed as inactive in assay [1], in [2], in assay [3], in assay [4], in assay [5] and in assay [6]. Further, the outcome in assay [7], in [8], in [9], in assay [10], in [11] and in [12] was inactive. Besides, the result in [13], in [14], in assay [15], in [16] and in assay [17] was inactive.

On to `COC(=O)c1ccccc1C(=O)O`, for which the molecule was called inactive in assay [1], in assay [2], in [3], in assay [4], in [5] and in assay [6]. Also, the molecule was classed as inactive in [7], in assay [8], in [9], in assay [10], in assay [18] and in assay [11]. The result in assay [12], in assay [13], in assay [14], in [15], in assay [16] and in [17] was inactive.

`CC(C)CCCCCCc1ccc(O)cc1`: the AC50 in assay [1] is 96.8 µM (active); in assay [4], 26.8 µM (active); in assay [19], 65.4 µM (active); in assay [5] it was 26.3 µM (active); in assay [6] it was 115 µM (active); in [7], 34.5 µM (active). The AC50 in [9] was 123 µM (active); in [10] it was 30.1 µM (active); in assay [11], 30.9 µM (active); in [12], 62.1 µM (active); in assay [13], 100 µM (active); in assay [16], 29.7 µM (active). The AC50 in assay [17] was 21.4 µM (active). Also, the molecule was classed as inactive in assay [3], in assay [8] and in assay [15].

With `CSC(=O)c1cccc2nnsc12`, the outcome in assay [1], in [2], in [3], in assay [4], in [5] and in assay [6] was inactive. Also, the molecule was classed as inactive in assay [7], in assay [8], in assay [9], in [10], in assay [11] and in assay [12]. For the same molecule, the call in assay [13], in [15], in [16] and in assay [17] was inactive.

With `CCOC(=O)c1ccc(O)cc1`, the outcome in [1], in assay [3], in [4], in assay [19], in assay [5] and in assay [6] was inactive. Moreover, the result in assay [7], in [8], in assay [9], in assay [20], in [10] and in assay [18] was inactive. In addition, the result in [11], in assay [12], in assay [13], in [14], in [15] and in [16] was inactive. Besides, in [17], the outcome was inactive.

As for `O=C(O)c1ccccc1`, the molecule was classed as inactive in [1], in assay [3], in assay [4], in assay [5], in [6] and in assay [7]. The molecule was classed as inactive in [8], in assay [9], in assay [10], in [11], in assay [12] and in assay [13]. The result in assay [14], in assay [15], in assay [16] and in assay [17] was inactive.
